Data taken from PubChem BioAssay AID1362 (SRMLSC, 2008).
Out of some 190,000 compounds screened, about 4,000 (2.1%) were called active. This is one part of a sample in which actives are shown more often than they occur. Cut-off read from the data, not from the text of the source: active = inhibition above about 58%; inactive = the rest, inconclusive results apart; tested in S. cerevisiae.

Experiment: growth inhibition of WT strain, primary screen, mitochondrial fusion inhibitor project, WT and mutant strains, chemical genetic (AID 1362)
Details: mitochondrial fusion phenotypic screen, at 10 µM
[1] = WT strain, growth inhibition, stronger effect = higher value

Row | Structure (SMILES) | inhibition [1] | inhibition (mutant strain inhibition)
1 | CCOC(=O)N/N=C/c1cn(Cc2ccccc2Cl)c2ccccc12 | -3.34% (inactive) | -14.2%
2 | CCOC(=O)C1(Cc2cccc(OC)c2)CCN(Cc2csc(C(C)=O)c2)CC1 | 25.6% (inactive) | 25%
3 | CCOC(=O)c1[nH]ncc1CN1CCCC(C(=O)c2ccc(OC)cc2C)C1 (stereo not given) | 3.7% (inactive) | 9.86%
4 | O=S(=O)(O)c1nc2ccccc2n1Cc1ccc(Cl)cc1Cl | 18.7% (inactive) | 26%
5 | O=C(Nc1ccc(Cl)cn1)Nc1cccs1 | 8.8% (inactive) | 18.2%
6 | CCCc1ccc(OCC(=O)NNC(=S)NC(=O)c2ccco2)cc1 | 87.8% (inactive) | 88.2%
7 | COc1ccccc1C(c1nnnn1CC1CCCO1)N1CCN(c2ccccc2)CC1 (stereo not given) | 24.2% (inactive) | -7.45%
8 | FC(F)(F)COc1nc(N2CCCCC2)nc(N2CCNCC2)n1 | 3.34% (inactive) | 2.8%
9 | O=C(/C=C/c1ccccc1)N/C(=C/c1ccccc1)C(=O)Nc1ccccc1O | -8.09% (inactive) | -0.03%
10 | O=c1c(-c2ccc3c(c2)OCCO3)c(C(F)(F)F)oc2cc(O)cc(O)c12 | 70.7% (active) | 42.8%
11 | COCCNc1nc2nonc2nc1N1CCCC1c1nccs1 (stereo not given) | 17.4% (inactive) | 12.6%
12 | O=C(CCN1c2ccccc2Sc2ccccc21)Nc1ccccc1 | 69.8% (active) | 43.4%
13 | CCCCCC(=O)Nc1ccc(-c2cn3cccnc3n2)cc1 | 10.4% (inactive) | 10.5%
14 | Cc1cccc(C)c1NC(=O)C1(N(C(=O)c2ccccn2)c2ccc(O)cc2)CCCCC1 | 0.64% (inactive) | -13.5%
15 | CC(=O)c1ccc(N2CCN(CC(=O)Nc3ccccc3N3CCOCC3)CC2)cc1 | -16% (inactive) | 4.64%
16 | c1ccc2c(NCC3CCCO3)nc(-c3ccncc3)nc2c1 (stereo not given) | -20% (inactive) | -11%
17 | CC(C(=O)NC1CCCC1)N(c1ccc(Oc2ccccc2)cc1)S(C)(=O)=O (stereo not given) | 20.8% (inactive) | 6.65%
18 | CC(CO)NCC12CC3CC(CC(C3)C1)C2 (stereo not given) | -17.6% (inactive) | -8.59%
19 | O=C(CN1CCN(C2CCCCC2)CC1)Nc1ccccc1N1CCCCC1 | 6.93% (inactive) | 0.36%
20 | Cc1ccc(S(=O)(=O)Nc2nc(N)n(-c3ccccc3)n2)cc1 | -0.46% (inactive) | 3.67%
21 | c1ccc2c(c1)OCC(CNc1ncnc3nc[nH]c13)O2 (stereo not given) | 5.51% (inactive) | -5.69%
22 | C=CCn1c(=NC(=O)c2cccs2)sc2cc(NC(C)=O)ccc21 | -0.58% (inactive) | 5.07%

Row | Structure (SMILES) | inhibition [1] | inhibition (mutant strain inhibition)
23 | CC(C)C(c1nnnn1C(C)(C)C)N1CCN(Cc2cccnc2)CC1 (stereo not given) | -10.2% (inactive) | 0.92%
24 | COC(=O)C1=C(C(=O)c2ccc(C)cc2)C(c2ccccc2)n2nnnc2N1 (stereo not given) | 11.5% (inactive) | 4.37%
25 | O=C(O)CCC(=O)NCc1ccc2[nH]c3c(c2c1)CCCC3 | 16.4% (inactive) | 10.2%
26 | CC(=O)Nc1ccc(NC(=S)NC(=O)/C=C/c2ccccc2)cc1 | -1.35% (inactive) | -0.82%
27 | COC(=O)Cc1ccc(N(Cc2ccccc2F)S(=O)(=O)c2ccc(Br)cc2)cc1 | 69.7% (active) | 64.6%
28 | COc1ccc(NC(=O)CCNS(=O)(=O)c2ccc3c(c2)c(=O)n(C)c(=O)n3C)cc1OC | -9.99% (inactive) | 2.95%
29 | CC(C)(C)NC(=O)C(=O)NN=C1CCCCCCC1 | -0.12% (inactive) | 9.74%
30 | CCCCc1cc2c(s1)CCCC/C2=N/O | 63.2% (active) | 6.26%
31 | Cc1ccc2c(c1)C1CN(C)CCC1N2S(=O)(=O)c1ccc(Oc2ccc([N+](=O)[O-])cc2)cc1 (stereo not given) | 78.9% (active) | 62.2%
32 | O=C(C1CCN(C2CCN(Cc3cccc4c3OCO4)CC2)CC1)N1CCOCC1 | 5.02% (inactive) | 2.36%
33 | CC(C)CC(CO)N1CCN(C(=O)c2ccc(Cl)cc2Cl)CCC1=O (stereo not given) | -10.3% (inactive) | 1.82%
34 | CCc1ccc(OCC(=O)OCC(=O)c2c(N)n(C)c(=O)n(C)c2=O)cc1 | -10.7% (inactive) | -9.86%
35 | COc1ccc(C(=O)NCC(=O)N/N=C/c2ccc([N+](=O)[O-])s2)cc1OC | -4.24% (inactive) | -9.98%
36 | Cc1ccc(Sc2cc(N3CCOCC3)nc(-c3ccccc3)n2)cc1 | -0.33% (inactive) | 3.68%
37 | O=C(CN(CC1CCCO1)C(=O)CNS(=O)(=O)c1ccc(F)cc1)NCc1ccco1 (stereo not given) | -16.3% (inactive) | -1.9%
38 | CC(=O)Nc1ccc(S(=O)(=O)N(C)c2ccc(OCC(=O)OCC(=O)N3CCCCC3)cc2)cc1 | 0.1% (inactive) | -22.2%
39 | COc1ccccc1Oc1ccc(S(=O)(=O)Nc2cccnc2)cc1 | 7.74% (inactive) | 7.52%
40 | CCN1CCN(CCNC(=O)c2ccc(/C=C3/Sc4ccccc4N(Cc4cccc(C)c4)C3=O)cc2)CC1 | 83.7% (active) | 59.2%
41 | COc1ccccc1CC(=O)Nc1ccc([N+](=O)[O-])cc1OC | -6.53% (inactive) | -1.24%
42 | CC(C)OCC(O)CN1CCN(C(c2ccccc2)c2ccccc2)CC1 (stereo not given) | 11% (inactive) | 3.96%
43 | Cc1cccc(-c2ncc(CN3CCC(CO)(CCCc4ccccc4)CC3)cn2)c1 | 84.8% (active) | 70.5%
44 | COc1ccc(C(=O)N2CC3(C)CC2CC(C)(C)C3)cc1OC (stereo not given) | -9.9% (inactive) | 6.2%

Row | Structure (SMILES) | inhibition [1] | inhibition (mutant strain inhibition)
45 | CS(=O)(=O)N(CC(=O)NC1CCCC1)Cc1ccc(F)cc1 | 1.23% (inactive) | -0.09%
46 | C=CCn1c(=N)n(CC(O)COc2ccc(OC)cc2)c2ccccc21 (stereo not given) | 10.5% (inactive) | -4.41%
47 | CS(=O)(=O)N(CC(=O)N1CCN(Cc2ccc3c(c2)OCO3)CC1)c1ccc2c(c1)OCO2 | -12% (inactive) | -4.62%
48 | Cc1cc(NS(=O)(=O)c2ccc(NC(=O)c3cccc(OC(F)F)c3)cc2)nc(C)n1 | -7.81% (inactive) | 6.49%
49 | COC(=O)C1=C(C)N(c2ccc(C)cc2)/C(=C/c2ccc(O)cc2)C1=O | 5.84% (inactive) | 0.5%
50 | CC(C)(CNCC(O)c1ccccc1)N1CCOCC1 (stereo not given) | 64% (active) | 5.08%
51 | O=C(NNC(=O)C1CCN(c2ncccn2)CC1)c1ccccc1 | -10.9% (inactive) | -13.4%
52 | Cc1ccc(-n2cc(CN(C)Cc3nccn3C)c(-c3cccc(C)c3)n2)cc1 | 78.8% (active) | 64.6%
53 | CCc1cccc(C)c1NC(=S)N(CCCN1CCN(C)CC1)Cc1cccs1 | 4.55% (inactive) | 8.76%
54 | CC(C)(C)OC(=O)N/N=C/c1cn(-c2ccccc2)nc1-c1cccnc1 | -8.33% (inactive) | -1.71%
55 | Cc1cnc(C(=O)OCC(=O)NCCCc2ccccc2)cn1 | 14.9% (inactive) | 3.19%
56 | CSC1=N/C(=C\C=C\c2cccs2)C(=O)S1 | 70.3% (active) | 37.4%
57 | Cc1cccc(N2CCN(C(=O)c3ccccc3NC(=O)C3CCCCC3C(=O)O)CC2)c1 (stereo not given) | -3.08% (inactive) | -3.64%
58 | CCOc1ccc(NC(=O)CCC(=O)n2nc(C)cc2C)cc1 | -6.72% (inactive) | -6.56%
59 | COc1ccc(Cn2nnc3c(=O)[nH]c(C4CCN(C(=O)c5ccccc5Cl)CC4)nc32)cc1 | 94.1% (active) | 34.6%
60 | COC(=O)C1=C(Nc2ccc(C)cc2)C=C(C)C(C(=O)OC)C1c1ccc(F)cc1 (stereo not given) | 72.8% (active) | -7.13%
61 | CSC(=S)N/N=C/c1c[nH]c2ccccc12 | 65.8% (active) | 13.3%
62 | COc1cccc(-c2nc(S(=O)(=O)c3ccccc3)c(N3CCOCC3)o2)c1 | -12% (inactive) | -5.11%
63 | Cc1ccc(-c2csc(N(Cc3ccco3)C(=O)c3cccs3)n2)cc1 | 67.6% (active) | 34.4%
64 | Cc1cccc(C)c1NC(=S)N(Cc1cccnc1)Cc1ccccc1Cl | -4.3% (inactive) | -19.8%
65 | CCOC(=O)c1sc(=NC(=O)/C=C/c2cccs2)n(C)c1C | 11.4% (inactive) | -7.32%
66 | CCCCCCCC1(C)NC(=O)N(CC(=O)Nc2cc(C)on2)C1=O (stereo not given) | 3.19% (inactive) | -21%

Row | Structure (SMILES) | inhibition [1] | inhibition (mutant strain inhibition)
67 | Cc1ccc(Cl)cc1NC(=S)N(CCN(C)C)Cc1cccs1 | 3.98% (inactive) | 13.3%
68 | Cc1ccc(SCCC(=O)Nc2cc(C)on2)cc1 | 10.3% (inactive) | -8.98%
69 | CN(C)C=NC(=O)c1cccn1-c1ncc(C(F)(F)F)cc1Cl | 17.4% (inactive) | -2.64%
70 | COc1ccc2[nH]c(C)c(CCN(Cc3cccs3)C(=S)Nc3ccccc3OC)c2c1 | 10.9% (inactive) | 3.89%
71 | CC(C)NC(=S)N1CCN(C(c2ccccc2)c2ccccc2)CC1 | 64.7% (active) | 29.4%
72 | CCOC(=O)C1CCc2nc3ccccc3c(=O)n21 (stereo not given) | 96.7% (active) | 18.1%
73 | CN(C(=O)COc1ccccc1)c1nnc(-c2ccncc2)s1 | 22.6% (inactive) | 9.04%
74 | CS(=O)(=O)N(CC(=O)N/N=C/c1ccccn1)c1ccc(Oc2ccccc2)cc1 | 13% (inactive) | 10.6%
75 | CC(=O)Nc1cccc(-c2nc3ccccc3s2)c1C | -0.41% (inactive) | -5.28%
76 | Cc1cc(C)cc(NC(=O)CSc2ccccc2)c1 | -4.46% (inactive) | -13.2%
77 | CCN1CCN(c2ccc(NC(=O)c3cnccn3)cc2)CC1 | 4.84% (inactive) | 4.5%
78 | O=C(CO/N=C/c1ccc(OC(F)F)cc1)NCc1ccc(F)cc1 | 16.7% (inactive) | 27%
79 | COC(=O)CCNC(=O)c1ccc2[nH]c(C)c(C)c2c1 | 3.23% (inactive) | -1.22%
80 | Cc1ccc(S(=O)(=O)Cc2cc(-c3ccc(Cl)cc3)no2)cc1 | 17.1% (inactive) | 12.1%
81 | Cc1ccc(NC(=S)NC2CCCC2)cc1 | 1.79% (inactive) | -5.24%
82 | CCCCCN(C(=O)NC(=O)Nc1cccc(C)c1C)S(C)(=O)=O | -2.53% (inactive) | 12%
83 | NS(=O)(=O)c1cccc(NC(=O)CSc2nc3ccccc3n2-c2ccccc2)c1 | -7.39% (inactive) | 1%
84 | S=c1[nH]nc(COc2ccccc2)n1-c1ccccc1 | -7.14% (inactive) | -7.05%
85 | CC1CCN(CCC(=O)Nc2ccccc2)CC1 | -7.63% (inactive) | -10%
